Measurements published in PubChem BioAssay (NCI).
This is part of a sample that, as a whole, favours compounds with a hit. Of some 79,000 tested, about 15% had one in any assay. The source made the active and inactive calls. Cut-off read from the data, not from the text of the source: active = growth inhibition above about 70%; inactive = the rest.

Key:
[1] = NCI Yeast Anticancer Drug Screen. Data for the rad52 strain (AID 147);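 note: 0% = growth of vehicle-treated control cultures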; details: S. cerevisiae rad52 mutant growth inhibition, hits give high values
Method in brief: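 Growth of repair-deficient yeast cells was compared between compound-treated and vehicle-treated cultures to give percent inhibition.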

[2] = NCI Yeast Anticancer Drug Screen. Data for the wt1 strain (AID 149);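 note: 0% = growth of vehicle-treated wt1 cultures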; details: S. cerevisiae wt1 strain (SPY 50644) growth inhibition, hits give high values
Method in brief: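 Measured: growth of wt1 yeast under compound versus vehicle treatment, reported as inhibition.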

[3] = NCI Yeast Anticancer Drug Screen. Data for the rad50EPP+ strain (AID 151);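 note: 0% = growth of vehicle-treated control cultures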; details: S. cerevisiae rad50 mutant strain, hits give high values
Method in brief: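 Measured: growth inhibition of rad50EPP+ yeast. Reference: vehicle-treated controls. Screen uses strains with defined genetic alterations in DNA damage repair or cell cycle control.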

[4] = NCI Yeast Anticancer Drug Screen. Data for the mgt1 strain (AID 153); details: S. cerevisiae mgt1 mutant growth inhibition, hits give high values
Method in brief: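 Compounds were applied to mgt1 mutant yeast, and growth was then compared against vehicle-treated control cultures to give percent inhibition.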

[5] = NCI Yeast Anticancer Drug Screen. Data for the rad50 strain (AID 155);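 note: 0% = growth of vehicle-only cultures of the same strain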; details: S. cerevisiae rad50 strain growth inhibition, hits give high values
Method in brief: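 Growth of the mutant yeast was measured after compound exposure and referenced to vehicle-treated cultures.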

[6] = NCI Yeast Anticancer Drug Screen. Data for the mec2-1 strain (AID 157); details: S. cerevisiae mec2-1 strain, hits give high values
Method in brief: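 Compounds were applied to mec2-1 yeast cells. Their growth was then compared with that of vehicle-treated cultures to give growth inhibition.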

[7] = NCI Yeast Anticancer Drug Screen. Data for the rad14 strain (AID 159);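 note: 0% = growth of vehicle-treated control cultures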; details: S. cerevisiae rad14 strain growth inhibition, hits give high values
Method in brief: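 Here, inhibition of yeast growth was measured after compound exposure, using a strain with a genetic defect in DNA damage repair and vehicle-treated cultures as the reference.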

[8] = NCI Yeast Anticancer Drug Screen. Data for the sgs1 mgt1 strain (AID 161);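 note: 0% = growth of cultures given vehicle only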; details: S. cerevisiae sgs1 mgt1 strain, hits give high values
Method in brief: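 Compounds are added to genetically altered yeast, and growth is compared with cultures given vehicle alone to give percent inhibition.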

[9] = NCI Yeast Anticancer Drug Screen. Data for the CLN2oe strain (AID 163);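 note: 0% = growth of vehicle-only control cultures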; details: S. cerevisiae CLN2oe strain, hits give high values
Method in brief: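 Cells of an engineered yeast line with disturbed cell-cycle regulation are treated with compound. Inhibition of growth is then calculated relative to the vehicle-treated reference.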

[10] = NCI Yeast Anticancer Drug Screen. Data for the cln2 rad14 strain (AID 165);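 note: 0% = growth equal to vehicle treated cultures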; details: S. cerevisiae cln2 rad14 strain, hits give high values
Method in brief: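 Strain: cln2 rad14 yeast, altered in cell cycle control and DNA damage repair. Read-out: growth inhibition vs vehicle.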

[11] = NCI Yeast Anticancer Drug Screen. Data for the bub3 strain (AID 167); details: S. cerevisiae bub3 mutant strain, hits give high values
Method in brief: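 Whole-cell yeast assay. The mutant strain was incubated with compounds, and growth inhibition was determined by comparison with vehicle-treated cells.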

[12] = NCI Yeast Anticancer Drug Screen. Data for the wt2 strain (AID 169);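 note: 0% = growth of vehicle-treated yeast cultures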; details: S. cerevisiae wt2 strain growth inhibition, hits give high values
Method in brief: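 Growth of compound-treated yeast is measured and expressed as inhibition relative to vehicle-only controls.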

[13] = NCI Yeast Anticancer Drug Screen. Data for the mlh1 strain (AID 171);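 note: 0% = growth of vehicle-treated control cultures of the same strain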; details: S. cerevisiae mlh1 strain growth inhibition, hits give high values
Method in brief: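 Test agents were incubated with yeast bearing a defined DNA damage repair or cell cycle control alteration; values are growth inhibition normalised to vehicle-treated cultures.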

[14] = NCI Yeast Anticancer Drug Screen. Data for the sgs1 strain (AID 173);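 note: 0% = growth of vehicle-only control cultures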; details: S. cerevisiae sgs1 mutant, hits give high values
Method in brief: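 Strain with an altered DNA repair or cell cycle pathway exposed to compound. Growth then measured. Value = inhibition versus vehicle control.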

[15] = NCI Yeast Anticancer Drug Screen. Data for the mlh1 rad18 strain (AID 175); details: S. cerevisiae mlh1 rad18 strain growth inhibition, hits give high values
Method in brief: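 A repair-deficient yeast strain is exposed to test compound, and growth is scored relative to vehicle-treated controls.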

[16] = NCI Yeast Anticancer Drug Screen. Data for the rad18 strain (AID 177); details: S. cerevisiae rad18 mutant growth inhibition, hits give high values
Method in brief: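 DNA-repair-defective yeast; compound treatment; growth inhibition scored against vehicle.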

[17] = at 5.0 µM (retest, dose inferred, filed as 0.5)
[18] = at 50.0 µM (retest, dose inferred, filed as 5.0)

Measured: growth inhibition

COc1ccc(N)c2c1C(=O)c1ccccc1C2=O
inactive: [1]; at 1.2 µM 6% | [1]; at 3.7 µM 11% | [1]; at 11.0 µM 46% | [2]; at 1.2 µM 0% | [2]; at 3.7 µM 11% | [2]; at 11.0 µM 14% | [2]; at 33.0 µM 47% | [3]; at 1.2 µM 9% | [3]; at 3.7 µM 26% | [3]; at 11.0 µM 59% | [4]; at 1.2 µM 3% | [4]; at 3.7 µM -3% | [4]; at 11.0 µM 8% | [4]; at 33.0 µM 39% | [5]; at 1.2 µM 7% | [5]; at 3.7 µM 8% | [5]; [17] 30% | [5]; at 11.0 µM 35% | [5]; [18] 39% | [5]; at 50.0 µM 60.2% | [6]; at 1.2 µM -9% | [6]; at 3.7 µM 0% | [6]; [17] 47% | [6]; at 11.0 µM 12% | [6]; at 33.0 µM 40% | [6]; [18] 56% | [6]; at 50.0 µM 32.1% | [7]; at 1.2 µM -6% | [7]; at 3.7 µM -23% | [7]; at 11.0 µM 2% | [7]; at 33.0 µM 29% | [8]; [17] -15% | [8]; at 50.0 µM 62.5% | [9]; at 1.2 µM -2% | [9]; at 3.7 µM 6% | [9]; at 11.0 µM 17% | [9]; at 33.0 µM 34% | [10]; [17] 62% | [10]; at 50.0 µM 32.5% | [11]; at 1.2 µM -25% | [11]; at 3.7 µM -24% | [11]; [17] 41% | [11]; at 11.0 µM -32% | [11]; at 33.0 µM 19% | [11]; at 50.0 µM 49% | [12]; at 1.2 µM -11% | [12]; at 3.7 µM -11% | [12]; at 11.0 µM -6% | [12]; at 33.0 µM 42% | [13]; at 1.2 µM -5% | [13]; at 3.7 µM -9% | [13]; at 11.0 µM 1% | [13]; at 33.0 µM 46% | [14]; at 1.2 µM -6% | [14]; at 3.7 µM -6% | [14]; at 11.0 µM 6% | [14]; at 33.0 µM 68% | [15]; [17] 27% | [15]; [18] 40% | [16]; at 1.2 µM -20% | [16]; at 3.7 µM -12% | [16]; at 11.0 µM -10% | [16]; at 33.0 µM 54%
active: [1]; at 33.0 µM 90% | [1]; at 100.0 µM 96% | [2]; at 100.0 µM 94% | [3]; at 33.0 µM 93% | [3]; at 100.0 µM 97% | [4]; at 100.0 µM 93% | [5]; at 33.0 µM 89% | [5]; at 100.0 µM 96% | [6]; at 100.0 µM 81% | [7]; at 100.0 µM 93% | [8]; [18] 79% | [9]; at 100.0 µM 89% | [10]; [18] 71% | [11]; [18] 72% | [11]; at 100.0 µM 93% | [12]; at 100.0 µM 93% | [13]; at 100.0 µM 94% | [14]; at 100.0 µM 96% | [15]; at 50.0 µM 77.5% | [16]; at 100.0 µM 93%
